This is part of a sample that, as a whole, favours compounds with a hit. Of some 83,000 tested, about 20% had one in any assay.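 Interpretation: 100, growth as untreated; towards 0, rising growth inhibition; 0, no net growth; 0 to -100, cell death. Compounds scoring below 10 were considered active.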 Unmarked numbers belong to inactive results. Calls of active or inactive are those of the source.
Tests used:
Test in all cases: NCI-60 one-dose screen, 48 h (100 = growth as untreated, 0 = no growth, -100 = all killed)
SK-MEL-2 melanoma = conditions: 10 µM
EKVX NSCLC = conditions: 10 µM
SN12C renal = conditions: 10 µM
TK-10 renal = conditions: 10 µM unless noted
ACHN renal = conditions: 10 µM
CAKI-1 renal = conditions: 10 µM
A498 renal = conditions: 10 µM
CCRF-CEM leukemia = conditions: 10 µM
MOLT-4 leukemia = conditions: 10 µM
RPMI-8226 leukemia = conditions: 10 µM
OVCAR-5 ovarian = conditions: 10 µM
OVCAR-4 ovarian = conditions: 10 µM
SK-OV-3 ovarian = conditions: 10 µM
IGROV1 ovarian = conditions: 10 µM
OVCAR-3 ovarian = conditions: 10 µM
HS 578T breast = conditions: 10 µM
NCI/ADR-RES ovarian = conditions: 10 µM
OVCAR-8 ovarian = conditions: 10 µM
SR leukemia = conditions: 10 µM

SMILES	growth (SK-MEL-2 melanoma)	growth (EKVX NSCLC)	growth (SN12C renal)	growth (TK-10 renal)	growth (ACHN renal)	growth (CAKI-1 renal)	growth (A498 renal)	growth (CCRF-CEM leukemia)	growth (MOLT-4 leukemia)	growth (RPMI-8226 leukemia)	growth (OVCAR-5 ovarian)	growth (OVCAR-4 ovarian)	growth (SK-OV-3 ovarian)	growth (IGROV1 ovarian)	growth (OVCAR-3 ovarian)	growth (HS 578T breast)	growth (NCI/ADR-RES ovarian)	growth (OVCAR-8 ovarian)	growth (SR leukemia)
COc1ccccc1NC(=O)C1=C(C)NC(C)=C(C(=O)Nc2ccccc2OC)C1c1cccc([N+](=O)[O-])c1	79.6%	44.1%	68.4%	97.4%	54.6%	50.1%	128%	64.5%	37.4%	51.9%	81.9%	70.2%	74.4%	69.7%	82.9%	60.9%	66.3%		
COC(=O)c1cc(-c2ccc(Cl)c(Cl)c2)[nH]c(=O)c1C#N	120%	94.4%	93.7%	103%	94.8%	87.5%	125%	104%	107%	112%	99.2%	103%	103%	110%	116%	74.9%	105%	101%	
CC1=CC(=O)c2ccccc2C1=O	110%	114%	99.3%	124%	95.2%	97.5%	103%		114%		105%	112%	108%	112%	113%	103%	107%	107%	
c1c(-c2cc(C3CC3)[nH]n2)n[nH]c1C1CC1	104%	76.6%	102%	106%	99.3%	97.6%	97.6%	67%	95.2%	105%	93.6%	109%	96.2%	111%	117%		98.8%	102%	
Cc1ccc(/C=C2\SC(=S)N(c3ccc(F)cc3)C2=O)o1	96.3%	82.4%	87%	102%	48.6%	54.9%	112%	89.2%	79.1%	86.4%	102%	13.6%	92.2%	90.7%	79.1%	52.2%	73%	0% (active)	
CCOC(=O)c1cc(/C=C/c2ccc(Cl)cc2Cl)on1	109%	45.2%	70.8%	155%	2.04% (active)	42.9%	133%	19%	32.5%	2.84% (active)	58.8%	76%	104%	82.2%	24.4%	71.8%	-34.9% (active)	24.1%	
COc1ccc(-c2cc(-c3cc(-c4ccc(OC)cc4)nc(N)n3)nc(N)n2)cc1	115%	92.1%	93.8%	102%	97.6%	91.9%	94.1%	76.7%	112%	99.5%	93.5%	99.6%	106%	109%	107%	96.4%	100%	99.1%	
CC1=C(/C=C/C(C)=C/C=C/C(C)=C/CO)C(C)(C)CCC1	107%	108%	104%	111%	106%	88.6%	98%		97.9%		108%	112%	114%	117%	109%	105%	103%	101%	94.8%
CCCCCCCCCCCCCC(=O)Oc1ccc[nH]c1=O	115%	83.4%	98.1%	84.2%	110%	84.5%	94.5%	75.5%	98.6%	95.7%	97.1%	102%	88.8%	97.8%	103%	98.1%	99.8%	94.9%	
S=C(Nc1ccccc1)N1CCCCC1	98%	105%	102%	109%	94.5%	94.6%	77.6%	102%		110%	90.1%	111%	107%	100%	110%	102%	107%	99.4%	105%
O=C(Cc1nc2ccc([N+](=O)[O-])cc2nc1CC(=O)c1cccnc1)c1cccnc1	113%	63.2%	56.2%	75.5%	54.1%	81.5%	86.9%	48.7%	80.8%	94.5%	101%	57.7%	47.9%	73.9%	65.1%	7.13% (active)	30.4%	31.2%	
CS(=O)CC1=NC(=N)N=C1CS(C)=O (configuration not stated)	115%	98.7%	101%	101%	107%	92.9%	104%	108%	107%	107%	111%	103%	108%	113%	118%	89.9%	103%	99.9%	
CC(=O)CC(=O)N(C)C	106%	93.5%	97%	98.4%	103%	88.3%	102%	73.7%	120%	97.9%	104%	101%	108%	109%	112%		100%	101%	
O=C1Cc2ccccc2C(=O)O1	103%	107%	101%	110%	111%	99.9%	123%	85.8%		93.4%	106%	112%	114%	114%	127%	107%	114%	102%	79.3%
CCC(C#N)(CC)c1ccccc1	105%	105%	98%	108%	103%	113%	111%	102%	107%	104%	104%		102%	112%	109%	108%	102%	107%	
CC(=O)Cc1cc(-c2cc(CC(C)=O)[nH]n2)n[nH]1	111%	89.8%	94.2%	92.4%	95.1%	87.7%	99.3%	101%	114%	109%	90.2%		90.9%	104%	111%	93.2%	96.7%	98.5%	
CCCCCCCCOC(=O)c1ccccn1	103%	107%	96.4%	102%	103%	111%	104%		116%	101%	95%	104%	95.2%	103%	110%	106%	98.8%	103%	
